# According to the supplement of paper PMC9694430:
# Tested on: LOC_OS01G48390-cb002
# Assay: thermal shift delta Tm vs DMSO control; higher = stronger stabilization (binding)
# Conditions: 12.5 µM; protein concentration 2 µM
# Procedure, shortened: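 Compounds dissolved in DMSO were added to purified rice kinase domain constructs, which had been expressed in E. coli, for differential scanning fluorimetry. Each well held 19.5 μl of 2 μM kinase in 100 mM potassium phosphate pH 7.5, 150 mM NaCl, 10% glycerol and 5 × SYPRO Orange. Fluorescence was followed from 25°C to 95°C at a rate of 0.05°C/s. Shifts in Boltzmann-fitted melting temperature are triplicate means relative to DMSO-only protein.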
row,SMILES,thermal shift delta Tm
1,CCOc1cc2ncc(C#N)c(Nc3ccc(OCc4ccccn4)c(Cl)c3)c2cc1NC(=O)/C=C/CN(C)C [Neratinib (HKI-272)],0.77 °C
2,COc1cc2nccc(Oc3ccc(NC(=O)Nc4cc(C)on4)c(Cl)c3)c2cc1OC [Tivozanib (AV-951)],1.22 °C
3,O=C1NC(=O)C(c2ccccc2[N+](=O)[O-])=C1Nc1ccc(O)c(Cl)c1,0.67 °C
4,Cc1c(C(=O)N2CCOc3ccc(-c4ccc(N)nc4)cc3C2)ccc(S(C)(=O)=O)c1F,0.13 °C
5,Cn1nccc1Nc1nccc(-c2ccn([C@H](CO)c3ccc(Cl)c(F)c3)c(=O)c2)n1,0.6 °C
6,COc1cc2c(N3CCN(C(=O)Nc4ccc(OC(C)C)cc4)CC3)ncnc2cc1OCCCN1CCCCC1 [Tandutinib (MLN518)],-0.07 °C
7,C[C@@H]1COCCN1c1cc(=O)n2c(n1)N(Cc1cncc(Cl)c1)[C@H](C(F)(F)F)CC2,0.95 °C
8,COc1ccc(F)c(F)c1C(=O)c1cnc(NC2CCN(S(C)(=O)=O)CC2)nc1N,0.42 °C
9,O=C(NCc1ccccc1)c1csc(Nc2ccncn2)n1 [Thiazovivin],0.4 °C
10,CCN(CC)CCCCNc1ncc2cc(-c3cc(OC)cc(OC)c3)c(NC(=O)NC(C)(C)C)nc2n1,1.3 °C
11,O=c1cc(N2CCOCC2)oc2c(-c3ccc4c(c3)OCCO4)csc12,1.47 °C
12,Nc1ccc(C(=O)Nc2cccc(-c3nc(N4CCOCC4)c4oc5ncccc5c4n3)c2)cn1,0.28 °C
13,O=C(NC[C@H](O)CO)c1ccncc1Nc1ccc(I)cc1F,0.13 °C
14,CCOc1cc2ncc(C#N)c(Nc3ccc(F)c(Cl)c3)c2cc1NC(=O)/C=C/CN(C)C [Pelitinib (EKB-569)],0.69 °C
15,COc1cc2ncnc(Nc3ccc(Cl)cc3F)c2cc1OC,0.9 °C
16,"Cc1cc(Nc2ncnc3ccc(NC4=NC(C)(C)CO4)cc23)ccc1Oc1ccn2ncnc2c1 [Irbinitinib (ARRY-380, ONT-380)]",-0.78 °C
17,CC1(C)CNc2cc(NC(=O)c3cccnc3NCc3ccncc3)ccc21 [Motesanib Diphosphate (AMG-706)],0.41 °C
18,COC(=O)Nc1ccc(-c2nc(N3CCOCC3)c3cnn(C4CCN(C(=O)OC)CC4)c3n2)cc1,0.23 °C
19,COc1cc(C(=O)N2CCC(N3CCN(C)CC3)CC2)ccc1Nc1ncc2c(n1)N(C)c1ccccc1C(=O)N2C,0.42 °C

row,SMILES,thermal shift delta Tm
1,C=C(C)[C@@H]1CC[C@]2(C)CC[C@]3(C)[C@H](CC[C@@H]4[C@@]5(C)CC[C@H](O)C(C)(C)[C@@H]5CC[C@]43C)[C@@H]12 [Lupeol],-0.09 °C
2,Oc1cccc(-c2nc(N3CCOCC3)c3oc4ncccc4c3n2)c1,0.11 °C
3,CCn1c(N)c(C(=O)NC)c(=O)c2ccc(C#CC(C)(O)COC)nc21 (configuration not stated),0.18 °C
4,CCOc1cc(C(=O)N2CCC(N3CCN(C)CC3)CC2)ccc1Nc1ncc2c(n1)N(C1CCCC1)c1ccccc1C(=O)N2C,0 °C
5,Cc1ccc(NC(=O)c2cccc(C(C)(C)C#N)c2)cc1Nc1ccc2ncn(C)c(=O)c2c1,1.13 °C
6,Nc1ccc(-c2ccc3ncc4ccc(=O)n(-c5cccc(C(F)(F)F)c5)c4c3c2)cn1 [Torin 2],0.94 °C
7,CCN(CC)CCCC(C)Nc1ccnc2cc(Cl)ccc12 (configuration not stated) [Chloroquine Phosphate],-0.02 °C
8,C[C@@H](N)[C@H]1CC[C@H](C(=O)Nc2ccncc2)CC1,0.65 °C
9,COc1cc(N2CCC(N(C)C)CC2)ccc1Nc1ncc(Cl)c(Nc2ccccc2P(C)(C)=O)n1,0.54 °C
10,"CCCS(=O)(=O)Nc1ccc(F)c(C(=O)c2c[nH]c3ncc(-c4ccc(Cl)cc4)cc23)c1F [Vemurafenib (PLX4032, RG7204)]",3.18 °C
11,CO[C@H]1C[C@@H]2CC[C@@H](C)[C@@](O)(O2)C(=O)C(=O)N2CCCC[C@H]2C(=O)O[C@H]([C@H](C)C[C@@H]2CC[C@@H](OCCO)[C@H](OC)C2)CC(=O)[C@H](C)/C=C(\C)[C@@H](O)[C@@H](OC)C(=O)[C@H](C)C[C@H](C)/C=C/C=C/C=C/1C [Everolimus (RAD001)],0.33 °C
12,COc1ccc(S(=O)(=O)N(CCO)c2ccccc2CN(C)C/C=C/c2ccc(Cl)cc2)cc1 [KN-93 Phosphate],0.66 °C
13,CN(C[C@@H]1COCCO1)S(=O)(=O)Nc1ccc2ccc3ncc(-c4cnn(C)c4)cc3c(=O)c2c1,0.37 °C
14,COc1ccc(CCNCc2ccc(OCc3ccc(Cl)nc3)c(OC)c2)cc1OC,0.52 °C
15,Clc1ccc(C2(c3ccc(-c4cn[nH]c4)cc3)CCNCC2)cc1,0.45 °C
16,CN(C)Cc1cccc(N/C(=C2\C(=O)Nc3cc(C(N)=O)ccc32)c2ccccc2)c1,0.48 °C
17,"CC[C@H](CO)Nc1nc(NCc2ccccc2)c2ncn(C(C)C)c2n1 [Roscovitine (Seliciclib,CYC202)]",0.22 °C
18,Cc1cc(Nc2cc(N3CCN(C)CC3)nc(/C=C/c3ccccc3)n2)n[nH]1,2.45 °C
